Measured values reported in the supplement of paper PMC11417369.
± gives the standard deviation of the averaged measurements. The full ranking holds about 25,000 sequences; the median of “ln(normalized median fluorescence intensity)” is about 8.9, and the highest 2% start at about 10. Shown is part of a subset that was picked to be rich in the highest values.

System: PfAP2-LT AP2 domain (GST-tagged)
Experiment: gcPBM binding intensity (ln(normalized median fluorescence intensity)); higher = stronger DNA binding
Procedure, shortened: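 Probes on an Agilent 4 × 180k array were primer-extended, double-stranded and 36 bp long, taken from intergenic genomic regions, with negative controls added. GST-tagged P. falciparum DNA-binding domains from E. coli, about 25 μg on average, were applied to the array for 1 h in 1× PBS containing 1% milk, 0.2 mg/ml BSA, 0.5% salmon testes DNA and 0.03% Triton X-100. Binding intensity, obtained after Alexa488 anti-GST antibody detection and a 488 nm scan, is the highest Masliner-normalised natural-log median intensity across replicate spots of either probe orientation.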

| Sequence | gcPBM binding intensity (ln) |
| --- | --- |
| AGCAAATACAAACACACACACACATATACATATATA [CACACA_site3497] | 10.1 ± 0.26 |
| TAATTATATAAATACACACACATACACCCAAATAAA [CACACA_site5819] | 9.8 ± 0.2 |
| ATATTTAGGAAAAATAGTACACATTTAAATAATAAT [XGTACX_site7989] | 8.68 ± 0.47 |
| TGCACCCACCAACACACACACAACTAAAAAATAATG [CACACA_site2566] | 9.71 ± 0.42 |
| AAAAAAATATATATATATATATATATATATATATAT [TGCATGCA_negctrl_site7] | 9.605 ± 0.064 |
| ATATTTTGTTATGTAGATGTTGGTAGGAATTTTGGT [CACACA_negctrl_site1104] | 8.83 ± 0.4 |
| ATTATGCACAGACACACACACACACTACTAAAAAAT [CACACA_site7252] | 10.2 ± 0.28 |
| TGTACCTACAAAATATGATATATTTTTATAAATTGT [XGTACX_negctrl_site498] | 8.51 ± 0.47 |
| TAATAAAATATGTACACACATACACCCATATATATA [CACACA_site1220] | 9.21 ± 0.35 |
| AGTATACATATATATACACACACATATATATATATA [CACACA_site7883] | 9.805 ± 0.064 |
| CACAAAAAAAATTATACACACACACCCATATATATA [CACACA_site8255] | 9.82 ± 0.11 |
| TAATTATGCCAACACACACACACACCCAACTAAAAA [CACACA_site8823] | 9.965 ± 0.092 |
| TATAAACACCCATATAAACACACATATAAACCAACA [CACACA_site8790] | 9.31 ± 0.28 |
| AAAAAAAAAATATACACACACATATAAATATAAATA [CACACA_site7574] | 9.34 ± 0.42 |
| GTAATATATACAAAATGTACAAAACAATAACATGAT [XGTACX_site8575] | 9.2 ± 0.52 |
| ATATATATATATATATATATATATATATTTATATAT [GTGCAC_negctrl_site180] | 9.39 ± 0.042 |
| GTTACACAAACAAACACACACACACGCACGCACAAA [CACACA_site7191] | 10 ± 0.2 |
| AAAAATTTGGCATACACACACACACCCACACCCACA [CACACA_site587] | 10.03 ± 0.042 |
| AAAAATAAATTTAGTTGTACTTTATTATTTTAAATA [XGTACX_site3067] | 8.28 ± 0.37 |
| TAATAAATGACAAATTAACACACATATATTATATAT [CACACA_site9294] | 8.98 ± 0.36 |
| TATATATACATATACACACATACGTACATACATATA [CACACA_site3585] | 9.13 ± 0.39 |
| AAAAAAAAAAAATGTGCACACGCGTACACCCAAAAA [CACACA_site8614] | 9.03 ± 0.4 |
| TTATAAATTCAATGTACTACACAAAATGAATTTAAT [XGTACX_site6683] | 8.53 ± 0.35 |
| TATAAAATACTGTATCGATGGGGGAGGGCGCAGGGG [TGCATGCA_negctrl_site250] | 10.4 ± 0.16 |

| Sequence | gcPBM binding intensity (ln) |
| --- | --- |
| AATAATAAATATATATATATATATATATATATATTT [CACACA_negctrl_site786] | 9.04 ± 0.21 |
| ACGTTACATACATATACACACACATATATATATATA [CACACA_site8203] | 9.93 ± 0.16 |
| TATAACACACAATGATGTACATTACATTATTTTTTA [XGTACX_site2076] | 8.79 ± 0.45 |
| ATAATATGAAATATAACACACATATATAAAAACATT [CACACA_site866] | 9.11 ± 0.33 |
| TGCAGTCTGGAGAAACGTACATAGTATCTGGTAGCT [XGTACX_site4937] | 8.94 ± 0.57 |
| TAATTTAGTATCTTTACATGCGGGCATTATGTCATA [TGCATGCA_site167] | 8.74 ± 0.4 |
| ATATAATCAGCTTCTCTTTTATGCTAAAAAAAAAAA [CACACA_negctrl_site1310] | 8.25 ± 0.3 |
| ACATATATATATAAATATATATATATATAAATATAT [CACACA_negctrl_site895] | 9.03 ± 0.28 |
| TATAAATAAAAACACACACACATATATATATATATA [CACACA_site2319] | 9.88 ± 0.12 |
| TTTTCTATATAACAACGTACATTTATTATATTATAA [XGTACX_site6148] | 8.49 ± 0.45 |
| ATTGTTTTGTAATATGAAAAAATTGTGTAATGTGTC [CACACA_negctrl_site1510] | 8.72 ± 0.4 |
| GTGGAACGTATATTTTCACACACTCTCAAAAGTACA [CACACA_site8722] | 8.93 ± 0.47 |
| ACCTGAAGAGTCAAACGTACAAATATTATAAAATGA [XGTACX_site3188] | 8.77 ± 0.59 |
| TTGGCATACGGACACACACACACACCCAGACATATA [CACACA_site4492] | 9.84 ± 0.18 |
| TTTCTGATATTTTTATATTTTCTTATATATATATAT [GTGCAC_negctrl_site652] | 8.77 ± 0.52 |
| AATGGGTAAACATACACACACACATCTATATTTATA [CACACA_site7025] | 9.78 ± 0.4 |
| AATAAACATAAATACACACACAAAAAAAAAAACATA [CACACA_site4396] | 9.64 ± 0.33 |
| TATTTATATTTATATACACACATACATATTTATATT [CACACA_site6535] | 9.1 ± 0.4 |
| AGGAACATTTACGCCCCACACACCTACCAACAAAAA [CACACA_site3827] | 9.59 ± 0.23 |
| TATAAAATTACATTTTGTCATTTATTTTTTCCCACT [TGCATGCA_negctrl_site110] | 8.54 ± 0.63 |
| ATATTATTTTATTTTTGTACAGATATCTTTAAAAAA [XGTACX_site3734] | 8.42 ± 0.37 |
| TCATAGTATAGACACACACACACACGCATATAAATA [CACACA_site6915] | 9.92 ± 0.13 |
| AAACTTGTAAGAAACACACACACACCCATATATATA [CACACA_site797] | 9.96 ± 0.15 |
| ATATATATATGTGGATGTACATATATCTCTTATTAT [XGTACX_site1748] | 9.05 ± 0.42 |

| Sequence | gcPBM binding intensity (ln) |
| --- | --- |
| TACATACATAAACACACACACACATATATATATATA [CACACA_site8953] | 10.2 ± 0.23 |
| TTATTTACAACTTCAAATTATGTGTAATACTACTAT [CACACA_negctrl_site741] | 8.73 ± 0.52 |
| AAAATTATTTTTATGTGTACTTATTTATTATTTATA [XGTACX_site6665] | 8.79 ± 0.46 |
| TTATATTATATATATATTATATATATGTATGCATAA [TGCATGCA_negctrl_site481] | 8.72 ± 0.2 |
| AATAAATATATATACACACCCATATATATATATATA [CACACA_site2595] | 9.73 ± 0.014 |
| ATAAAAATATAATTGAGTACATATGAATAGTCCTAT [XGTACX_site6281] | 8.65 ± 0.42 |
| AAAAAAAAAAAAAAAACACACACATATATATAATAT [CACACA_site9038] | 9.3 ± 0.41 |
| AATTATTTATTGAGAGTGCAACAAATTATTTCAAAT [GTGCAC_site9461] | 8.44 ± 0.49 |
| TAAAAAAAAACATGTGCACACGTTTTATCTACATAA [CACACA_site2336] | 10.1 ± 0.32 |
| AAATAGGGAATTTATGCACACAGTTAAGGGGGAAAA [CACACA_site2071] | 9.28 ± 0.26 |
| TTTAGAGAAGTCAAGTGTACATATAAAATAATTCAC [XGTACX_site4997] | 8.65 ± 0.35 |
| AAAAAAAAAAAAAACACACACACACCCATACACATA [CACACA_site2860] | 10.19 ± 0.078 |
| CACAAACAAAAACACACACACACACCGACAAAAATG [CACACA_site5362] | 10.24 ± 0.092 |
| AAGATATGTACTAATACACACACATATATATATATA [CACACA_site8249] | 9.86 ± 0.14 |
| ACACACAATACAAAAGTGCATATAATAATTAATCAT | 9.34 ± 0.46 |
| TTTGAGATAAAAGACTGTACTTAGAATGTATAAAAA [XGTACX_site203] | 8.48 ± 0.6 |
| TAAAAATGTAAACACACACACATAAATATATTTTAT [CACACA_site5397] | 9.45 ± 0.26 |
| ATAAAAAAAGGACACACACACATATATTTATTTATA [CACACA_site7438] | 9.71 ± 0.19 |
| GTATAATATGAACACACACACACACCCAAAAAAAAA [CACACA_site5152] | 10.3 ± 0.45 |
| TAAACATACATATACACACACACACCCACACCCACA [CACACA_site492] | 10.3 ± 0.18 |
| ATTTTAGATGAAAAAGCACACAACATATATATATAT [CACACA_site2295] | 9.44 ± 0.38 |
| ATAAAAGATTTATACATACACACATATTATATTCAC [CACACA_site3714] | 9.02 ± 0.42 |
| TATTAATACGGACACACACACACACTAGATAAAATA [CACACA_site4295] | 10.1 ± 0.11 |
| TAATGGAGAAAAAAAAAACACACGGTACATTCAAAG [CACACA_site3117] | 9.01 ± 0.46 |

| Sequence | gcPBM binding intensity (ln) |
| --- | --- |
| ACCCTATATGTAACTACACACCGCATATTGTTTACT [CACACA_site3071] | 9.46 ± 0.42 |
| TTATATAAAGAATGTACACACAGAAATGCACCCACA [CACACA_site2282] | 9.39 ± 0.2 |
| AAAAAAAAAAAACACACACACACACCGAAATATATA [CACACA_site4261] | 9.99 ± 0.33 |
| AAAAGGAAAAATATCACACATATATATATATATATA [CACACA_site5586] | 9.76 ± 0.45 |
| CTTCATAAAAATTGCACACATATAATAATGTACATA [CACACA_site2212] | 8.96 ± 0.36 |
| TTAACAAATAGACACACACACACACGCAAAAAAAAA [CACACA_site6387] | 10.3 ± 0.33 |
| TACATAAATTAAAACACACACACACCCAAAAAAAAA [CACACA_site2261] | 9.9 ± 0.22 |
| AAAAAAAAAAGAATAGCACACACACCGATATAAATA [CACACA_site8111] | 9.71 ± 0.37 |
| TATACGCATATATAAACACACAAAAAAAAAAAAAAA [CACACA_site2026] | 8.86 ± 0.48 |
| ATAAAAATATATGAAACACACAGTTTCTATAAGAAA [CACACA_site4156] | 8.68 ± 0.47 |
| AATACACGCAAACACACACACACACCCACATATATA [CACACA_site638] | 10.3 ± 0.14 |
| TAATTATGCAGACACACACACACACGCAACTAAAAA [CACACA_site7253] | 10 ± 0.3 |
| TGAAAAAAAAAATACACACACGAGTTGTTATACATA [CACACA_site7486] | 9.09 ± 0.43 |
| CACGCGCCCGGACACACACACACACCCATATATATA [CACACA_site5251] | 10.2 ± 0.57 |
| AATATACAAATTACAAGTACAAATCAATATTATATG [XGTACX_site7521] | 8.9 ± 0.42 |
| TTTTTTTTTTTTTGTGCATGTAGATTTATTGTTATA [TGCATGCA_site582] | 8.79 ± 0.39 |
| CAAAAAATGAAACACACACACACACCCATAAATAAA [CACACA_site1231] | 10.12 ± 0.035 |
| GGTATACACAAGTATACACACATATATATATATATA [CACACA_site9063] | 10.16 ± 0.099 |
| AAAAAAAAAAAACACACACACACACCCATATACATA [CACACA_site2664] | 10.31 ± 0.085 |
| TAATGAAGATATATAACACACAAAAGTTATAAATAT [CACACA_site6678] | 8.97 ± 0.43 |
| GTTACATACATATACACACACATATATATATATATA [CACACA_site901] | 10.2 ± 0.17 |
| ATAATTAACAAATACACACACACACCCAGACAAAAA [CACACA_site4445] | 10.2 |
| TGCACAGACGGACACACACACAACTAAAAAATAATG [CACACA_site5424] | 9.69 ± 0.61 |
| AAAAAAAAAAAAAAAAAAAAAAAAAAATATATATAT [CACACA_negctrl_site271] | 8.74 ± 0.28 |
